Growth data for nine compounds are collected here from PubChem BioAssay (NCI).

This is part of a sample that, as a whole, favours compounds with a hit. Of some 83,000 tested, about 20% had one in any assay.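 Values shown are percent growth following 48 h exposure of cells in 96-well plates to a single concentration of compound; below 10 was considered active.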 Unmarked numbers belong to inactive results. Calls of active or inactive are those of the source.

What all share (assay): NCI-60 one-dose screen, 48 h (100 = growth as untreated, 0 = no growth, -100 = all killed)
The subject of test [1] is SR leukemia. To be noted: 10 µM unless noted.
The test system of test [2] is RPMI-8226 leukemia. The note with it: 10 µM unless noted.
In test [3] the test system is OVCAR-8 ovarian. To be noted: 10 µM unless noted.
In test [4] the test system is OVCAR-5 ovarian. To be noted: 10 µM unless noted.
The subject of test [5] is SK-OV-3 ovarian. To be noted: 10 µM unless noted.
In test [6] the test system is IGROV1 ovarian. To be noted: 10 µM unless noted.
For test [7], the system named is OVCAR-3 ovarian. The note with it: 10 µM unless noted.
The test system of test [8] is HS 578T breast. To be noted: 10 µM.
Test [9] concerns NCI/ADR-RES ovarian. The note with it: 10 µM unless noted.
The subject of test [10] is T-47D breast. The note with it: 10 µM unless noted.
Test [11] concerns BT-549 breast. The note with it: 10 µM unless noted.
Test [12] relates to MDA-MB-435 melanoma. To be noted: 10 µM unless noted.
Test [13] concerns SW-620 colon. To be noted: 10 µM unless noted.
For test [14], the system named is MCF7 breast. The note with it: 10 µM unless noted.
Test [15] deals with HCT-116 colon. The note with it: 10 µM unless noted.
The test system of test [16] is HCC-2998 colon. To be noted: 10 µM unless noted.
For test [17], the system named is KM12 colon. To be noted: 10 µM unless noted.
Test [18] deals with OVCAR-4 ovarian. The note with it: 10 µM unless noted.

As to `CCN(CC)CCCNc1cccc2c(C)cc(OC)nc12`, the growth is 78.3% in test [1]; 92.3% in [2]; 97.9% in [3]; 95.5% in test [4]; 106% in test [5]; 89.5% in test [6]. Moreover, the growth in [7] is 99.9%; in test [8], 96.4%; in test [9] it was 95.9%; in test [10], 98.7%; in [11] it was 87.4%; in test [12], 115%. For the same compound, the growth in test [13] was 102%; in test [14], 84.8%; in test [15], 95.1%; in test [16], 90.2%; in [17], 100%.

With `OC(c1cc2cc(Cl)ccc2c2cc(C(F)(F)F)ccc12)C1CCCCN1` (centres undefined), the growth is -75.3% (active) in test [1]; -48% (active) in test [2]; -74.6% (active) in test [3]; -77.8% (active) in test [4]; -0.379% (active) in test [5]; -67.4% (active) in test [6]. Besides, the growth in test [7] was -94.8% (active); in test [8], -52.6% (active); in [9], -66.1% (active); in [10], -82.1% (active); in test [11], 54.7%; in test [12], -66.1% (active). Further, the growth in test [13] was -78.3% (active); in test [14], -86.3% (active); in [15], -85.8% (active); in test [16] it was -86.9% (active); in [17], -90.9% (active).

On to `COc1ccccc1/C=N\NC(=S)Nc1ccc(F)cc1`, for which the growth was 28.6% in [1]; 79.8% in test [2]; 78.7% in [3]; 94.1% in test [4]; 89.2% in test [5]; 72.1% in test [6]. Moreover, the growth in test [7] was 69.7%; in test [8], 70.3%; in [9] it was 38.4%; in test [10], 72.5%; in [11], 73.3%; in [12], 1.12% (active). Also, the growth is 37.5% in [13]; 60.5% in test [14]; 68.7% in test [15]; 66.5% in test [16]; 51.4% in test [17].

`COC(=O)c1cc(Cl)cc([N+](=O)[O-])c1O`: the growth was 63.5% in [1]; 93.3% in test [2]; 105% in [3]; 93.7% in test [4]; 122% in test [18]; 116% in [5]. The growth in [7] is 114%; in [8], 107%; in [9] it was 114%; in [10], 101%; in test [11], 108%; in test [12] it was 99.3%. Moreover, the growth in test [13] is 102%; in test [14], 113%; in [15], 101%; in test [16], 104%; in [17] it was 109%.

Take `CC(C)CC(NC(=O)C(CCCN=C(N)N)NC(=O)OCc1ccccc1)C(=O)NC(CNC(=O)/C=C/c1ccccc1)C(C)C` (centres undefined): the growth in test [1] is 98.3%; in test [2], 96%; in [3] it was 106%; in [4] it was 89.3%; in [18], 95.8%; in test [5] it was 117%. The growth in [6] is 88.3%; in [7], 105%; in test [10] it was 96.2%; in test [11], 107%; in test [12] it was 97.5%; in test [13], 105%. Further, the growth in test [15] is 102%; in test [16], 137%; in [17], 105%.

As to `Cc1cc(NC(=O)c2ccc(N)cc2)ccc1N=Nc1ccc2cc(S(=O)(=O)O)cc(S(=O)(=O)O)c2c1`, the growth is 107% in test [1]; 94% in test [2]; 107% in test [3]; 98.7% in [4]; 117% in test [18]; 103% in test [5]. Further, the growth in [6] was 102%; in [8], 110%; in test [10], 105%; in test [11], 108%; in [12], 101%; in test [13] it was 96.7%. In addition, the growth in test [14] is 109%; in test [15] it was 111%; in test [16], 105%; in [17] it was 105%.

Regarding `Cc1n(Cc2ccc3ccccc3n2)cc[n+]1Cc1ccc2ccccc2c1`, the growth in test [1] was 11.6%; in test [2], -3.22% (active); in test [3], 11.9%; in test [4], 9.08% (active); in [5] it was -2.36% (active); in [6], 5.65% (active). Also, the growth in test [7] was 6.35% (active); in [8], 24.4%; in test [9] it was 98.7%; in test [10] it was 0.908% (active); in test [11], -0.0129% (active); in test [12], 0.529% (active). Besides, the growth in test [13] was 20.6%; in test [14] it was 4.65% (active); in [15], 4.92% (active); in test [16] it was 19.8%; in [17], 5.21% (active).

Regarding `CCOC(=O)c1ccc(N(CCC(=O)O)C(C)=O)cc1`, the growth in [1] was 129%; in test [2], 110%; in test [3], 104%; in test [4] it was 102%; in test [5], 114%; in test [6], 103%. Moreover, the growth in test [7] was 120%; in test [8] it was 114%; in [9], 109%; in [10], 112%; in test [11] it was 94.9%; in test [12], 122%. The growth in [13] was 106%; in test [14], 99.9%; in test [15] it was 104%; in test [16] it was 113%; in test [17] it was 117%.

Consider `CC(C)(C)NC(=O)C(OC(=O)C1CCc2cc(F)ccc2O1)c1ccccc1Cl` (centres undefined), for which the growth in test [1] was 98.4%; in test [2], 99%; in test [3] it was 98.3%; in test [4] it was 96.6%; in test [18], 94.9%; in [5] it was 102%. For the same compound, the growth in test [6] was 92.8%; in test [8], 99.7%; in test [9] it was 95.5%; in test [10], 86.8%; in [11], 107%; in [12], 106%. For the same compound, the growth in [13] is 99.7%; in [14] it was 97.8%; in test [15], 93.9%; in test [16] it was 102%.
